Screens as filed in PubChem.
Hits are enriched below; roughly 13% of the tested compounds scored in any of these assays.
LASV entry inh: blocks Lassa virus binding to or entry into cells; Lassa virus pseudotype entry inhibition, cell reporter; Potency, µM (series often up to 37.9 µM), most hits filed as inhibitors; actives 1.2% (n = 300,000); AID 540256; calls by dose curve; tested in HEK293 cells; further: nearly all actives have a fitted effect of over 50% in size
HCV inhibitor: HCV inhibition. Potency, µM (titrated, usually from 41.8 µM), usual class: inhibitors. Huh7.5.1 HCVcc-Cre infection, luciferase reporter, 44 h. actives 3.4% (n = 340,000); active means well fitted inhibition curve with a large enough effect; inconclusive means small, poorly fitted or top-dose-only effect, or another doubt; inactive means no such curve, though single readings can be large or run the other way
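Seed cells (1,000/well) for 4 h; treat with compound and infect with HCVcc-Cre, moi about 0.5. Incubate 44 h, then detect luciferase activity.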
Shiga toxin inh: Shiga toxin inhibition | AID 2315 | Vero cells, Shiga toxin protein synthesis inhibition reporter | inhibition, % at 38.7 µM | actives 9.2% (n = 290,000); in the data active means inhibition mostly above about 28%, no sharp cut-off; inactive means mostly below about 43%
CHX counter: counter-screen for Shiga toxin inhibitors: cycloheximide protein synthesis inhibition; cell reporter, cycloheximide protein synthesis inhibition counterscreen; AID 2314; max response, %; actives 12% (n = 300,000); in the data active means max response mostly above about 13%, no sharp cut-off; inactive means mostly below about 14%; further: read at 38.3 µM for the half of the compounds with a filed dose
Marburg entry inh: Marburg virus entry inhibition. Marburg virus pseudotyped entry inhibition, cell reporter. actives 1.8% (n = 300,000). Potency, µM (top dose mostly 37.8 µM), actives largely listed as inhibitors; calls by dose curve; tested in HEK293 cells
FMDV inh: antivirals against foot and mouth disease virus; FMDV antiviral cell-based qHTS; actives 1.2% (n = 410,000); Potency, µM (highest dose often 57.9 µM), usual class: inhibitors; calls by dose curve; tested in HEK293T cells; further: read-out not given here; nearly all actives have a fitted effect of over 45% in size
Hits are given with their value; 0 = inactive; ? = inconclusive; - = no result given; + = active, no number; [ ] = dose if it differs, or a comment.

SMILES	LASV entry inh	HCV inhibitor	Shiga toxin inh	CHX counter	Marburg entry inh	FMDV inh
Cc1cc(=O)oc2c(N)c(O)ccc12	-	0	38	0	-	0
Cc1ccc(C(=O)Nc2nnc(C)s2)o1	0	0	0	0	0	-
CC(=O)c1ccc(NC(=O)CN(c2c(C)cccc2C)S(C)(=O)=O)cc1	-	0	99	23	-	0
O=c1c(-c2ccccc2)c[nH]n1-c1cccc([N+](=O)[O-])c1	0	0	77	22	?	0
O=C(Nc1nccs1)C12CC3CC(C1)CC(C(=O)Nc1nccs1)(C3)C2	0	?	0	0	?	25µM
CN1CCC(=O)N([C@H](CSc2ccccc2)c2ccccc2)CC1	-	0	0	18	-	0
Cc1ccc(NC(=O)C2CCN(C(=O)NC3CCCCC3)CC2)cc1Cl	0	0	0	0	0	0
COc1ccc(C2c3ccc(O)cc3Oc3ncn4nc(-c5cccnc5)nc4c32)cc1OC (stereo not drawn)	?	28.2µM	0	0	?	?
Cc1ccc(Nc2nc(-c3ccncc3)nc3ccccc23)cc1	0	0	0	0	2.2µM	0
Cc1cccc(C(=O)OCC(=O)N(C)c2ccccc2)c1C	?	0	35.4	14.2	0	0
O=C(/C=C/c1ccccc1)N1CCN(S(=O)(=O)c2ccc(F)cc2)CC1	0	0	0	0	?	0
O=c1cc(NCCc2ccccc2)c2ccccc2o1	-	?	42.2	24.1	0	0
C/C(=N\NC(=O)c1cccc(Br)c1)c1cccnc1	?	0	51	23	0	0
CCC(Sc1nc2ccccc2c2nc3ccccc3n12)C(=O)NCc1ccco1 (stereo not drawn)	-	-	0	0	0	-
Cc1cc(Cl)n2c(nc3ccccc32)c1C#N	?	?	0	0	4.47µM	7.94µM
CCCNc1nc(N2CCCC2)nc(N2CCCC2)n1	?	11µM	0	0	?	?
CCOCc1[nH]c(=S)[nH]c(=O)c1Cc1ccc(OCC)cc1	0	0	0	0	0	0
Cc1ccc(NC(=O)Cn2c(O)c(N=NC(N)=S)c3ccccc32)cc1	?	?	0	0	8.91µM	0
O=C1CN(C(=O)c2cc3ccccc3o2)c2ccccc2N1	?	0	42	18	0	0
CC(=O)C1=CCC(c2ccc(C)cc2)N(S(=O)(=O)c2ccc(C)cc2)C1 (stereo not drawn)	-	-	-	-	-	0
COC(=O)C1=CN(c2cccc(C)c2)C=C(C(=O)OC)C1c1cc(OC)c(O)c([N+](=O)[O-])c1	4.1µM	0	0	0	?	0
Cc1oc2ccc(O)cc2c1C(=O)c1ccc([N+](=O)[O-])cc1	0	0	0	0	0	35µM
COc1ccc(OCCC(=O)N2CCN(C)CC2)cc1	-	0	0	0	-	0
COc1ccccc1N1CCN(C(=O)c2cc(N3C(=O)C4C5CCC(C5)C4C3=O)ccc2Cl)CC1 (stereo not drawn)	0	0	0	0	0	?
COc1cccc(N2CCN(c3ncnc4c3c(-c3ccccc3)cn4-c3ccc(C)cc3)CC2)c1	0	-	-	-	-	0
SMILES	LASV entry inh	HCV inhibitor	Shiga toxin inh	CHX counter	Marburg entry inh	FMDV inh
CC1CCCC(C)N1CCCNC(=O)c1cc2c(s1)-c1ccccc1OC2 (stereo not drawn)	-	?	0	0	-	0
CC(=O)c1ccc(NC(=S)NCCc2cccc(Cl)c2)cc1	?	0	78	27	?	0
CCOc1ccc(NC(=O)c2sc3nc(N4CCOCC4)c4c(c3c2N)CCCC4)cc1	-	0	0	0	-	0
O=S(=O)(c1ccc(OCC(O)CN2CCN(c3ccccc3O)CC2)cc1)N1CCOCC1 (stereo not drawn)	?	0	0	0	0	-
Cn1c(COc2ccc3ccccc3c2)nnc1SCC(=O)O	0	0	0	0	0	0
COC(=O)c1ccc2nc(NC(=O)C3CC3)sc2c1	0	?	155.2	49.1	0	0
Cc1ccc(C(C(=O)NC2CCCCC2)N(Cc2ccco2)C(=O)Cc2c[nH]c3ccccc23)o1 (stereo not drawn)	?	?	0	0	?	0
CN(Cc1ccc(-n2cccn2)cc1)C(=O)c1cnn2c1NC(c1ccco1)CC2C(F)(F)F (stereo not drawn)	?	11µM	0	0	?	25µM
O=C(NC(=S)NC(c1ccccc1)c1ccncc1)c1ccccc1 (stereo not drawn)	?	?	0	0	6.5µM	?
C/C(=N\NC(=O)c1cccnc1)c1cccc([N+](=O)[O-])c1	-	0	0	0	-	0
COc1ccc2oc3ccccc3c(=O)c2c1	-	0[8.37 µM]	0	0	-	0
CSc1nc(-c2ccco2)nn1C(=O)c1ccco1	0	0	0	0	0	0
Cc1cc(C(=O)OCC(=O)NCc2ccco2)c(C)n1-c1ccc(F)cc1	10µM	?	0	0	?	?
CCc1cccc(CC)c1NC(=O)c1ccc(-c2cc(Cl)ccc2Cl)o1	-	-	-	-	-	0
COc1ccc(Br)cc1-c1nc(CCl)cs1	-	10µM	0	0	-	0
